Screens (PubChem)
This excerpt belongs to a sample that is enriched for hits.
Pf Dd2 inh = blocks in vitro growth of P. falciparum Dd2; AID 1347417; P. falciparum Dd2 growth, SYBR Green, 72 h; Potency, µM (series often up to 28.9 µM), for inactives: at the top dose activity, negative = inhibition, hits mostly inhibitors; 4.3% of 120,000 active; active means well fitted inhibition curve with a large enough effect;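 further: plate controls were DMSO vehicle for no effect and reference drug for full effect; nearly all actives have a fitted effect of over 65% in size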
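Infected erythrocytes (Dd2, 0.3% parasitemia, 2.5% hematocrit final) are added to compound in RPMI-1640/Albumax II medium, grown 72 h at 37C in low oxygen, then lysed with saponin/Triton-X containing SYBR Green and read by fluorescence.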
* marks the source's active call; other numbers are inactive results; i = inactive; [ ] = remark or other dose. Potency means the concentration at half of the fitted maximal effect.

SMILES	Pf Dd2 inh
Fc1ccccc1-c1nnc([C@H]2CCN(Cc3ccco3)C2)o1	i
CCCN1CCCCC12Cc1ccccc1CN(C(=O)CCCC(=O)O)C2 (centres undefined)	4.9%
CCOC(=O)c1ccc(NC(=O)CCc2c(C)nc3c(-c4ccc(F)cc4)c(C)nn3c2C)cc1	3.55µM*
COc1cccc(NC(=O)C2CCN(S(=O)(=O)c3cc(-c4noc(C)n4)ccc3C)CC2)c1	10µM*
CS(=O)(=O)N1CC[C@H](C(=O)NNC(=O)Cc2ccccc2)C1	-4.9%[44.1 µM]
Cc1nn(-c2ccc(F)cc2)c(C)c1[C@@H]1C=C[C@@H](NC(=O)NC(C)C)C1	8.91µM*
COc1ccccc1N1CCCc2ncc(C(=O)NCCc3ccccc3)cc21	i
Cc1cn2nc(C(=O)Nc3ccccc3F)cc2c(N(C)Cc2ccccc2)n1	7.94µM*
CN(C)CCNC(=O)c1cnc2c(c1)N(C(=O)Cc1cn(C)c3ccccc13)CCC2	-18.7%[44.1 µM]
CN(Cc1ccccc1)C(=O)c1cccc2c1CCN2C(=O)Nc1ccccc1	6.31µM*
CCc1nc2c(c(-c3ccc(Cl)cc3)n1)CCN([S+](=O)([O-])c1cccc(OC)c1)CC2	12.6µM*
COc1cccc(NC(=O)N2CCC[C@@H](O)[C@H](NC(=O)c3ccc(OCCN4CCCC4)cc3)C2)c1	-15.6%
COCCOC1CN(C2CCN(Cc3ccncc3)CC2)C12CCCCC2 (centres undefined)	i
COc1ccc(CCC(=O)N2CC3CC(C2)[C@H]2CCCC(=O)N2C3)cc1 (some centres undefined)	0.0%
CC(=O)c1cccc(C(=O)N2CCC3(CC2)NC(=O)N(Cc2ccc(C)cc2)C3=O)c1	i
O=C([C@@H]1C[C@H](Oc2cccnc2)CN1C(=O)CC1CCCCC1)N1CCOCC1	2.0%
Cc1ccc(C(=O)N2CC(C(=O)NC3CCCCC3)C3(CCOCC3)C2)cc1F (centres undefined)	6.2%
Cc1cn2nc(C(=O)N3CCC(C)CC3)cc2c(N(C)Cc2ccccc2)n1	11.2µM*
CCn1nccc1C(=O)N1CC(N(Cc2cccnc2)CC(C)C)C1	-25.2%
CCc1ccccc1N(C)C(=O)Cc1c(C(=O)O)c(C)cn1C	-11.4%
CN1c2cc(C(=O)Nc3ccc(Br)cc3)ccc2C(=O)N2CCCCCC21 (centres undefined)	-20.8%
O=C1CC(c2ccccc2)Cc2[nH]c(=O)c(C(=O)Nc3cccc(Cl)c3)cc21 (centres undefined)	-13.0%
COc1ccccc1N1CCN(C(=O)CCS(=O)(=O)c2cc(Br)cc3c2N(C(=O)C2CC2)CC3)CC1	10µM*
COCCc1noc([C@@H]2CN(Cc3cccc(F)c3)C[C@H]2CO)n1	-3.7%
COCC(=O)N1C[C@@H]2C[C@H]1C(=O)N(Cc1ccc(OC(F)(F)F)cc1)c1ccccc1O2	i
SMILES	Pf Dd2 inh
COc1cccc(Nc2ncc3c(n2)C(C)(C(=O)Nc2nc(C)cs2)CC3)c1 (centres undefined)	-5.4%[44.1 µM]
COc1ccc(-c2nnc3n2CCN(C(=O)C(C)(C)C)C3)cc1	1.8%[44.1 µM]
CC1CCN(C(=O)Cn2cc(SCC(=O)NCc3ccccc3)c3ccccc32)CC1	-11.9%
COCCN1CCCCCC(O)c2cc(C(=O)N3CCN(CC(C)C)CC3)ccc21 (centres undefined)	i
O=C(c1cn[nH]c1-n1cnnn1)N1CCn2nc(Cc3ccccc3)cc2C1	-22.9%
O=C(CC1CCN(C(=O)NC2CCCCC2)C1)NCc1ccccc1 (centres undefined)	10.3%
CCN(CC)C(=O)[C@@H]1C[C@H](N)CN1C(=O)c1ccc2c(c1)OCC(=O)N2	3.2%
Cc1noc(C2CC3(CCN(C(=O)c4ocnc4C)CC3)CN2C)n1 (centres undefined)	-13.5%
NCCn1cc(C(=O)NC2CCCN(c3cnccn3)C2)nn1 (centres undefined)	1.9%
CCCNC(=O)c1ccc(-n2c(-c3ccccc3)cc3c2CCC(C)C3)cc1 (centres undefined)	i
Cc1cc(=O)n(CC(=O)Nc2ccc(C)c(C)c2)c(N(C)Cc2ccccc2)n1	i
O=C([C@@H]1C[C@@H]2C=C[C@H]1C2)N1CCc2c(nc(-c3cccnc3)[nH]c2=O)C1	-27.2%
CC(=O)NC1(C)CCN(Cc2ccc(-c3ccc([S+](C)(=O)[O-])cc3)cc2)C1 (centres undefined)	i
Cc1nc2c(c(-c3ccc(O)cc3)n1)CN(Cc1ccc(OC(F)(F)F)cc1)CC2	-1.2%
C=CCN1CCN(C(=O)C2CCN(C(=O)N3CC4CC(C3)[C@H]3CCCC(=O)N3C4)CC2)CC1 (some centres undefined)	5.9%
COc1cc(Cl)ccc1-c1cccc(COc2cnc3c(ccn3CC(=O)O)c2)c1	i
O=C(CSc1cn(CC(=O)N2CCCCC2)c2ccccc12)Nc1ccccc1	18.4%
Cc1ccc(C(=O)NCC(=O)N2CCCCCNC(=O)CC2c2ccccc2)cn1 (centres undefined)	42.3%
Cc1nn(Cc2ccccc2)c(C)c1[C@@H]1C=C[C@@H](NS(=O)(=O)c2cccs2)C1	12.6µM*
Cc1cc(N2CCC(NCc3nc[nH]c3C)CC2)nc(-c2ccccc2O)n1	10µM*
O=C(c1ccccc1)N1CCC2(C1)C(=NC1CCCC1)NC(=O)N2c1cc(F)cc(F)c1 (centres undefined)	-4.4%
Cc1ccc(CNC(=O)c2ccc3c(c2)N(Cc2ccccc2)C(=O)c2ccccc2S3(=O)=O)cc1	-43.9%
Cc1ncsc1CN1C(=O)CO[C@H](c2ccc(NS(C)(=O)=O)cc2)[C@H]1CO	31.1%[44.1 µM]
CC(C)C(=O)N1CCC(N2C(=O)C3(CCCC3)C2c2ccccc2)CC1 (centres undefined)	-5.5%
CNC(=O)[C@@H]1CN(C(=O)c2cccc(C(F)(F)F)c2)C[C@H]1COC	8.4%
SMILES	Pf Dd2 inh
COc1ccccc1/C=C/C(=O)Nc1nc2n(n1)C(c1ccc(F)cc1)C=C(c1ccccc1)N2 (centres undefined)	10µM*
COCCNC(=O)c1ccc(-n2c(-c3ccccc3)cc3c2CCC(C)C3)cc1 (centres undefined)	-30.7%
CCN(C(=O)Cn1c(SCC(=O)Nc2ccc(OC)cc2)nc2ccccc21)c1cccc(C)c1	10µM*
Cc1nc(-c2c3n(c(=O)n(CC(=O)Nc4ccc(F)cc4)c2=O)CCCC3)no1	25.8%
Cc1ccc(-c2nnc(Nc3ccc(S(N)(=O)=O)cc3)c3ccccc23)cc1S(=O)(=O)N1CCCCC1	19.3%
Cc1ccc(CN2CC[C@@H]3[C@H]2C(=O)NC[C@H](CCC(=O)Nc2ccccc2)N3C)cc1	11.2µM*
COCCN1Cc2ccc(Nc3cccnc3)nc2C(C)(C(=O)Nc2cccc(F)c2)C1 (centres undefined)	8.91µM*
CCOC(=O)c1cc(-c2ccccc2)n(CC(=O)NCc2ccccc2)c1C	12.2%
CCOC(=O)c1c(NC(=O)C2c3ccccc3Oc3ccccc32)sc2c1CCC(CC)C2 (centres undefined)	-2.8%
CCCCN1C(=O)C(O)(CC(=O)c2ccc(C(C)(C)C)cc2)c2ccccc21 (centres undefined)	1.26µM*
COCc1cc(CC2(NC(C)C)COC2)no1	i
Cc1nn(-c2ccc(C(C)(C)C)cc2)c(C)c1[C@@H]1C=C[C@@H](NC(=O)COCC(=O)O)C1	1.7%[44.1 µM]
CC(C)C(=O)N1CCOC[C@H](Oc2ccc(C(F)(F)F)cn2)C1	-13.6%[44.1 µM]
COC1CCC(C(=O)NCC2COc3ncncc3C(=O)N2Cc2ccccc2)CC1 (centres undefined)	10.2%[44.1 µM]
O=C1CCCCCN1C1CCN(Cc2cccnc2)CC1	4.7%[44.1 µM]
COc1ccc(NC(=O)c2cnc3c(c2)N(C(=O)Cc2cccc(C(F)(F)F)c2)CCC3)cn1	-24.9%
N#Cc1ccc(O[C@@H]2CCOC[C@H]2NC(=O)CN2CCOC2=O)cc1	-3.4%
Cn1cccc1C(=O)N1CCCCCCNC(=O)CC1	18.3%
COC1C(=O)N(CC2CC2)C12CCN(C(=O)C1CC1)CC2 (centres undefined)	i
CC(C)(C)CC(=O)Nc1ccc([C@H]2OCC(=O)N(CCN)[C@@H]2CO)cc1	-14.0%[44.1 µM]
CS(=O)(=O)c1ncc(Cl)c(C(=O)Nc2c(C(=O)Nc3ccccc3)oc3ccccc23)n1	i
COc1ccc(C(=O)N2CCC3(CC2)COc2ccccc2[S+](=O)([O-])N3)cc1	0.3%
Cn1cccc1C(=O)N1CCOCC1CC(=O)N1CCSCC1 (centres undefined)	-3.3%
